Reference: publication PMC7862700, “An all-to-all approach to the identification of sequence-specific readers for epigenetic DNA modifications on cytosine”

Key:
Test in all cases: DAPPL (digital affinity profiling via proximity ligation, sequencing); 10 mM Tris-HCl pH 7.5, 50 mM NaCl, 1 mM DTT, 4% glycerol, room temperature, 30 min; GST-TFs on glutathione beads, 16-mer random dsDNA library, 0.1% formaldehyde crosslink after washing; high values mean tight binding
Settings in all cases: protein: recombinant; tags: N-terminal GST; dsDNA, one strand shown
ERF = target: T1, ERF (Homo sapiens, UniProt P50548 1-548)
T1 sequence: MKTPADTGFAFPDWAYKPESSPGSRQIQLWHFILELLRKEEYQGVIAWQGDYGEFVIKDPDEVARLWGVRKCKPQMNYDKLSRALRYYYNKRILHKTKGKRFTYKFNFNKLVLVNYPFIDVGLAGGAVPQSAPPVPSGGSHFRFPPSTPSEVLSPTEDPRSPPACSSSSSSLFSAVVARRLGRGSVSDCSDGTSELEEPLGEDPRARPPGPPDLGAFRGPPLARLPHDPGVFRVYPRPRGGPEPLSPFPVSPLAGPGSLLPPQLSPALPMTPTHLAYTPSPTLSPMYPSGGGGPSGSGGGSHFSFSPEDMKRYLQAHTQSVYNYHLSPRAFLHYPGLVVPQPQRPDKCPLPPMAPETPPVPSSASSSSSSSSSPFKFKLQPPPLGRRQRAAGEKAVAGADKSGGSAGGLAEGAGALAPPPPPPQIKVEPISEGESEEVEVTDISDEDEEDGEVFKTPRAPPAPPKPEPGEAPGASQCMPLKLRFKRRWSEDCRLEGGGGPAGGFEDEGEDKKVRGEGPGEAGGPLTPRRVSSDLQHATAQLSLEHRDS
Method in brief: (§1)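 Binding signal is defined as a hexamer's read frequency for one factor over its frequency for the tag-only sample. To obtain reads, GST-fused human transcription factors were expressed in yeast, captured on glutathione beads, barcoded with DNA and pooled with that sample. Pools met 200 nmole of a 16-mer random double-stranded DNA library in Tris/NaCl/DTT/glycerol buffer for 30 min at room temperature before washing, 0.1% formaldehyde crosslinking, proximity ligation (BsaI/T4 ligase, 1 h, 37 °C), PCR and Illumina NextSeq500 sequencing.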

ETV3L = target: T2, ETV3L (Homo sapiens, UniProt Q6ZN32 1-361)
T2 sequence: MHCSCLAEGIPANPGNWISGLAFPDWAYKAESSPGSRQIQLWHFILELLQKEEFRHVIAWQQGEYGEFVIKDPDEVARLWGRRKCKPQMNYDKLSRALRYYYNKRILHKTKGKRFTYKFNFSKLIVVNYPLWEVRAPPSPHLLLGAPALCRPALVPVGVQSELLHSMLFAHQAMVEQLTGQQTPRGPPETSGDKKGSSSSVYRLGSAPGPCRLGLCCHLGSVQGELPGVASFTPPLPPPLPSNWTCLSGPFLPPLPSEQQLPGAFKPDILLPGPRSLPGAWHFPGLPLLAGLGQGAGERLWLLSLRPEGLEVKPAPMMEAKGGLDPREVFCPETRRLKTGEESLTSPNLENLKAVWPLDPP
Method in brief: as §1

ETS2 = target: T3, ETS2 (Homo sapiens, UniProt P15036 1-469)
T3 sequence: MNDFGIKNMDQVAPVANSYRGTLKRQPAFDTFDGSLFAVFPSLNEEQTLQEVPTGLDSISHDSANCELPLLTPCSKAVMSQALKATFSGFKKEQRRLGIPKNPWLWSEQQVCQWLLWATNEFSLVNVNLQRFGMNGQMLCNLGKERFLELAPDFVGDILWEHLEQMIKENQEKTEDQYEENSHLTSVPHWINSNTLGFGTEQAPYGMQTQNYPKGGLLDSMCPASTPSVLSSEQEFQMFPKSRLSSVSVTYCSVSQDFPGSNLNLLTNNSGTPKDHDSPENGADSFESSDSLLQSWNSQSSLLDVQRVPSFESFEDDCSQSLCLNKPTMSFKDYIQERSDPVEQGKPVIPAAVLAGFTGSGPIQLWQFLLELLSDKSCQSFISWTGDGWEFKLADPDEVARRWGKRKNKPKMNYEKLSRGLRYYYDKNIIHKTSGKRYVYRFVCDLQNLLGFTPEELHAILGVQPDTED
Method in brief: as §1

SPDEF = target: T4, SPDEF (Homo sapiens, UniProt O95238 1-335)
T4 sequence: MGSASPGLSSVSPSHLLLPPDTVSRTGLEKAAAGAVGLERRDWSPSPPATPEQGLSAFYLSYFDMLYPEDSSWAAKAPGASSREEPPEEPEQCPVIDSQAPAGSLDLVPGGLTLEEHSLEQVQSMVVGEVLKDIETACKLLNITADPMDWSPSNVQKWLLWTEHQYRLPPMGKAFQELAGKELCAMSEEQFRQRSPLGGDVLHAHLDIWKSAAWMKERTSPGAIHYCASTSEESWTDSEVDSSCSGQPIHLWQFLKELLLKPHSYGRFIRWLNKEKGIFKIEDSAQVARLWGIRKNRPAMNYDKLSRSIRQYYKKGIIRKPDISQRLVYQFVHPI
Method in brief: as §1

ETV7 = target: T5, ETV7 (Homo sapiens, UniProt Q9Y603 1-341)
T5 sequence: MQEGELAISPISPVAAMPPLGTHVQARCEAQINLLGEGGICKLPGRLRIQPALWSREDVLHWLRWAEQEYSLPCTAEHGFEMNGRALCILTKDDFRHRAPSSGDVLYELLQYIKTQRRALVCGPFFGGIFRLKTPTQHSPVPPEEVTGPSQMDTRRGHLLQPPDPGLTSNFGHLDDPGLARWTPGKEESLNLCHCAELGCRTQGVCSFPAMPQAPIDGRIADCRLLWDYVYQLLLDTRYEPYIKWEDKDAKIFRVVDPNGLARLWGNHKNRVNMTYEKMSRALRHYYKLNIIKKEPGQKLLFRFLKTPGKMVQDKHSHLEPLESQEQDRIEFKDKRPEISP
Method in brief: as §1

ELF5 = target: T6, ELF5 (Homo sapiens, UniProt Q9UKW6-2 1-255)
T6 sequence: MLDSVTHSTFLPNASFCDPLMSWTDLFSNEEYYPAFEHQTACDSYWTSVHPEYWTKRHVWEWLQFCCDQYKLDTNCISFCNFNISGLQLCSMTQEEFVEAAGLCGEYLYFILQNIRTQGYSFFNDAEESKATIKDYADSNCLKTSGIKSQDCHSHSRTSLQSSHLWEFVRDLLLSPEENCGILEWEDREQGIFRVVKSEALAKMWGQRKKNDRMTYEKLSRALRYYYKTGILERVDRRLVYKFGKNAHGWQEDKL
Method in brief: as §1

ETV3 = target: T7, ETV3 (Homo sapiens, UniProt P41162-2 1-143)
T7 sequence: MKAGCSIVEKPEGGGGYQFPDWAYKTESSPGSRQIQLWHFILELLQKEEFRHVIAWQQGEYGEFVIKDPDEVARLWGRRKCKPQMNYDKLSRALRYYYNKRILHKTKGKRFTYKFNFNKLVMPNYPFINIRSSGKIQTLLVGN
Method in brief: as §1

ETV6 = ETV6 (Homo sapiens, UniProt P41212 1-452)
Method in brief: as §1

Chain of ETV6 (P41212 whole entry): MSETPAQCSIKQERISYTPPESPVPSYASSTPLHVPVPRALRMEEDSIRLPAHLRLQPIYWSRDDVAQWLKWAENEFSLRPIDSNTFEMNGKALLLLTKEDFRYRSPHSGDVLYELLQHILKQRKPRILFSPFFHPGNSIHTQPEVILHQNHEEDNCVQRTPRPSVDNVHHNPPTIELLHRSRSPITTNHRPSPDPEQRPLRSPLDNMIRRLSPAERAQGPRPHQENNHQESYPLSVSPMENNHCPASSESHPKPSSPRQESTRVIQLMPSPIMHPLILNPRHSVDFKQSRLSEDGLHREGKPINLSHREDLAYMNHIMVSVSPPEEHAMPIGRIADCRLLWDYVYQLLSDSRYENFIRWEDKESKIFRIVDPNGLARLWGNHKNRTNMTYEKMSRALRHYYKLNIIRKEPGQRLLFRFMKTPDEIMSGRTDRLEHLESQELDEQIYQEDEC

Sequence	binding signal (ERF)	binding signal (ETV3L)	binding signal (ETS2)	binding signal (SPDEF)	binding signal (ETV7)	binding signal (ELF5)	binding signal (ETV3)	binding signal (ETV6)
CTAACC	1.17 fold enrichment (6-mer frequency, TF over GST control)	1.2 fold enrichment (6-mer frequency, TF over GST control)	1.15 fold enrichment (6-mer frequency, TF over GST control)	1.09 fold enrichment (6-mer frequency, TF over GST control)	1.04 fold enrichment (6-mer frequency, TF over GST control)	1.14 fold enrichment (6-mer frequency, TF over GST control)	1.16 fold enrichment (6-mer frequency, TF over GST control)	–
TTAGTT	1.37 fold enrichment (6-mer frequency, TF over GST control)	1.35 fold enrichment (6-mer frequency, TF over GST control)	1.23 fold enrichment (6-mer frequency, TF over GST control)	1.38 fold enrichment (6-mer frequency, TF over GST control)	1.25 fold enrichment (6-mer frequency, TF over GST control)	1.24 fold enrichment (6-mer frequency, TF over GST control)	1.45 fold enrichment (6-mer frequency, TF over GST control)	1.38 fold enrichment (6-mer frequency, TF over GST control)
TTTTCG	1.25 fold enrichment (6-mer frequency, TF over GST control)	1.41 fold enrichment (6-mer frequency, TF over GST control)	1.26 fold enrichment (6-mer frequency, TF over GST control)	1.16 fold enrichment (6-mer frequency, TF over GST control)	1.2 fold enrichment (6-mer frequency, TF over GST control)	1.3 fold enrichment (6-mer frequency, TF over GST control)	1.25 fold enrichment (6-mer frequency, TF over GST control)	1.09 fold enrichment (6-mer frequency, TF over GST control)
AGCTTC	1.75 fold enrichment (6-mer frequency, TF over GST control)	1.64 fold enrichment (6-mer frequency, TF over GST control)	1.77 fold enrichment (6-mer frequency, TF over GST control)	1.67 fold enrichment (6-mer frequency, TF over GST control)	1.65 fold enrichment (6-mer frequency, TF over GST control)	2.21 fold enrichment (6-mer frequency, TF over GST control)	1.77 fold enrichment (6-mer frequency, TF over GST control)	1.84 fold enrichment (6-mer frequency, TF over GST control)
ATGCTC	1.33 fold enrichment (6-mer frequency, TF over GST control)	1.51 fold enrichment (6-mer frequency, TF over GST control)	1.42 fold enrichment (6-mer frequency, TF over GST control)	1.43 fold enrichment (6-mer frequency, TF over GST control)	1.37 fold enrichment (6-mer frequency, TF over GST control)	1.38 fold enrichment (6-mer frequency, TF over GST control)	1.35 fold enrichment (6-mer frequency, TF over GST control)	1.44 fold enrichment (6-mer frequency, TF over GST control)
CACTTT	1.3 fold enrichment (6-mer frequency, TF over GST control)	1.24 fold enrichment (6-mer frequency, TF over GST control)	1.32 fold enrichment (6-mer frequency, TF over GST control)	1.16 fold enrichment (6-mer frequency, TF over GST control)	1.26 fold enrichment (6-mer frequency, TF over GST control)	1.23 fold enrichment (6-mer frequency, TF over GST control)	1.32 fold enrichment (6-mer frequency, TF over GST control)	1.26 fold enrichment (6-mer frequency, TF over GST control)
GAACTC	1.11 fold enrichment (6-mer frequency, TF over GST control)	1.3 fold enrichment (6-mer frequency, TF over GST control)	1.26 fold enrichment (6-mer frequency, TF over GST control)	1.33 fold enrichment (6-mer frequency, TF over GST control)	1.29 fold enrichment (6-mer frequency, TF over GST control)	1.32 fold enrichment (6-mer frequency, TF over GST control)	1.33 fold enrichment (6-mer frequency, TF over GST control)	1.28 fold enrichment (6-mer frequency, TF over GST control)
GGTCTT	1.22 fold enrichment (6-mer frequency, TF over GST control)	1.07 fold enrichment (6-mer frequency, TF over GST control)	1.23 fold enrichment (6-mer frequency, TF over GST control)	1.12 fold enrichment (6-mer frequency, TF over GST control)	1.19 fold enrichment (6-mer frequency, TF over GST control)	1.2 fold enrichment (6-mer frequency, TF over GST control)	1.16 fold enrichment (6-mer frequency, TF over GST control)	–
GTTAAC	1.12 fold enrichment (6-mer frequency, TF over GST control)	1.14 fold enrichment (6-mer frequency, TF over GST control)	1.22 fold enrichment (6-mer frequency, TF over GST control)	1.23 fold enrichment (6-mer frequency, TF over GST control)	1.24 fold enrichment (6-mer frequency, TF over GST control)	1.22 fold enrichment (6-mer frequency, TF over GST control)	1.27 fold enrichment (6-mer frequency, TF over GST control)	1.18 fold enrichment (6-mer frequency, TF over GST control)
CCAACT	1.13 fold enrichment (6-mer frequency, TF over GST control)	1.21 fold enrichment (6-mer frequency, TF over GST control)	1.24 fold enrichment (6-mer frequency, TF over GST control)	1.27 fold enrichment (6-mer frequency, TF over GST control)	1.2 fold enrichment (6-mer frequency, TF over GST control)	1.17 fold enrichment (6-mer frequency, TF over GST control)	1.17 fold enrichment (6-mer frequency, TF over GST control)	1.18 fold enrichment (6-mer frequency, TF over GST control)
CCCGCC	1.53 fold enrichment (6-mer frequency, TF over GST control)	1.56 fold enrichment (6-mer frequency, TF over GST control)	1.38 fold enrichment (6-mer frequency, TF over GST control)	1.39 fold enrichment (6-mer frequency, TF over GST control)	1.48 fold enrichment (6-mer frequency, TF over GST control)	1.45 fold enrichment (6-mer frequency, TF over GST control)	1.47 fold enrichment (6-mer frequency, TF over GST control)	1.63 fold enrichment (6-mer frequency, TF over GST control)
TACACT	1.51 fold enrichment (6-mer frequency, TF over GST control)	1.51 fold enrichment (6-mer frequency, TF over GST control)	1.49 fold enrichment (6-mer frequency, TF over GST control)	1.55 fold enrichment (6-mer frequency, TF over GST control)	1.49 fold enrichment (6-mer frequency, TF over GST control)	1.52 fold enrichment (6-mer frequency, TF over GST control)	1.45 fold enrichment (6-mer frequency, TF over GST control)	1.6 fold enrichment (6-mer frequency, TF over GST control)
AATGCG	1.18 fold enrichment (6-mer frequency, TF over GST control)	1.36 fold enrichment (6-mer frequency, TF over GST control)	1.3 fold enrichment (6-mer frequency, TF over GST control)	1.26 fold enrichment (6-mer frequency, TF over GST control)	1.21 fold enrichment (6-mer frequency, TF over GST control)	1.3 fold enrichment (6-mer frequency, TF over GST control)	1.22 fold enrichment (6-mer frequency, TF over GST control)	1.29 fold enrichment (6-mer frequency, TF over GST control)
ACCTAC	1.17 fold enrichment (6-mer frequency, TF over GST control)	1.26 fold enrichment (6-mer frequency, TF over GST control)	1.2 fold enrichment (6-mer frequency, TF over GST control)	1.17 fold enrichment (6-mer frequency, TF over GST control)	1.09 fold enrichment (6-mer frequency, TF over GST control)	1.29 fold enrichment (6-mer frequency, TF over GST control)	1.25 fold enrichment (6-mer frequency, TF over GST control)	1.32 fold enrichment (6-mer frequency, TF over GST control)
TTATGT	1.29 fold enrichment (6-mer frequency, TF over GST control)	1.26 fold enrichment (6-mer frequency, TF over GST control)	1.3 fold enrichment (6-mer frequency, TF over GST control)	1.36 fold enrichment (6-mer frequency, TF over GST control)	1.3 fold enrichment (6-mer frequency, TF over GST control)	1.23 fold enrichment (6-mer frequency, TF over GST control)	1.34 fold enrichment (6-mer frequency, TF over GST control)	1.43 fold enrichment (6-mer frequency, TF over GST control)
